Assay outcomes from PubChem.
Only some compounds are listed: those with a hit (about 4.8% of all), similar ones and a draw of the others.
DAX1 inh-1 – DAX1 (NR0B1) inhibition, primary screen; AID 652010; actives 1.1% (n = 370,000); inhibition, % at 6.8 µM; HEK293T StAR-luciferase reporter, SF-1/DAX-1 repression relief;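 active means inhibition above the mean over all tested compounds plus 3 SD, cut at about 3.6% in these data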;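 further: 0% = DAX-1 cells with DMSO and 100% = cells lacking DAX-1 with DMSO; higher inhibition means more luminescence from relief of DAX-1 repression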
hgDAF-12 ag – hgDAF-12 agonism, primary luciferase screen; HEK293 GAL4-hgDAF12 UAS-luciferase reporter, agonist luminescence; normalized to butyrate control; activation, % at 6.8 µM; actives 1.8% (n = 370,000); AID 687014;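 active means activation above a cutoff set at the mean of all screened compounds plus 3 SD, cut at about 10% in these data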;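 further: 0% = DMSO wells and 100% = sodium butyrate wells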
hcDAF12 agonist – activators of H. contortus DAF-12 nuclear receptor | HEK293 hcDAF-12 lit1-tk-luc reporter, luminescence; 0% DMSO, 100% Δ7-dafachronic acid | activation, % at 6.8 µM | actives 1.4% (n = 370,000) | AID 652067;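 active means activation above the mean of all tested compounds plus 3 SD, cut at about 5.5% in these data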;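 further: 100% = response to 3 µM Δ7-dafachronic acid high control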
DAX1 inh-2 – inhibitors of human orphan nuclear receptor DAX1 (NR0B1) | P51843 | HEK293 Gal4-DAX1 luciferase reporter, luminescence | inhibition, % at 6.75 µM | actives 0.99% (n = 340,000) | AID 504766;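 active means inhibition above the mean over all tested compounds plus 3 SD, cut at about 4.2% in these data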;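 further: 0% = DAX1-transfected cells with DMSO and 100% = empty-vector control cells with DMSO; inhibition shows as a rise in luminescence from relieved DAX1 repression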
ssDAF-12 act – S. stercoralis DAF-12 activation, primary screen; HEK293 ssDAF-12/GRIP1 lit1-tk-luc reporter, luminescence; % of 3 µM dafachronic acid response; activation, % at 6.8 µM; actives 1% (n = 370,000); AID 652126;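 active means activation above the mean over all tested compounds plus 3 SD, cut at about 0.9% in these data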;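 further: 0% = DMSO-only wells and 100% = 3 µM delta7-dafachronic acid wells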
SMARCA2 act – SMARCA2 function activation, primary screen; MG213 cells, MMTV-luciferase reporter, dexamethasone, overnight; activation, % at 9.1 µM; actives 1% (n = 370,000); in the data active means activation above about 7.8%;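 further: 0% = vehicle wells and 100% = reference activator wells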
LXR ag – LXR-beta agonism as hcDAF-12 counter-screen | activation, % at 6.8 µM | HEK293 Gal4-LXR tk-luc reporter, luminescence, 24 h; normalized: DMSO 0%, positive control 100% | 3,400 tested, under 10 active | shares compounds with hcDAF12 agonist;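 active means mean percent activation of the reporter above a cutoff set as the average over tested compounds plus their standard deviation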
Target sequence (P55055 whole entry, looked up, the tested form may be a part): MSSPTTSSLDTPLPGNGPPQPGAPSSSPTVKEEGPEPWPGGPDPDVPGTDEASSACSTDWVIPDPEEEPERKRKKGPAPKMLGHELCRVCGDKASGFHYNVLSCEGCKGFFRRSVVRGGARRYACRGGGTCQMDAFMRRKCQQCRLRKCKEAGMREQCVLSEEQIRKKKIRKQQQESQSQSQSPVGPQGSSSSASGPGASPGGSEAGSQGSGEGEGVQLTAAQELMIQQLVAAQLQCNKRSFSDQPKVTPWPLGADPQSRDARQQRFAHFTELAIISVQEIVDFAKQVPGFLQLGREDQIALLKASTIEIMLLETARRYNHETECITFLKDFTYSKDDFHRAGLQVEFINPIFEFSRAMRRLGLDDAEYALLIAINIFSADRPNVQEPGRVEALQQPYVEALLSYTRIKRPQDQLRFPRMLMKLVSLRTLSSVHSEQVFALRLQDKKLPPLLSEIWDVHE
hcDAF12 ag – hcDAF-12 agonism, confirmation assay; activation, % at 6.8 µM; HEK293 hcDAF-12 lit1-tk-luc reporter, luminescence; % of Δ7-dafachronic acid response; actives 61% (n = 3,400); shares compounds with hcDAF12 agonist;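 active means mean activation across triplicate tests above the threshold derived from the earlier primary screen, cut at about 5.5% in these data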;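 further: 0% = DMSO only wells and 100% = 3 µM Δ7-dafachronic acid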
The depositor's hits bear a star; nt = no result given.

SMILES | DAX1 inh-1 | hgDAF-12 ag | hcDAF12 agonist | DAX1 inh-2 | ssDAF-12 act | SMARCA2 act | LXR ag | hcDAF12 ag
S=c1nc(-c2ccc(Br)cc2)[nH]c2ccccc12 | 1 | 0 | 7.3* | 1 | 1 | -2 | 0 | 9.0*
CCCCNC(=O)NS(=O)(=O)c1ccc(NC(=O)CSc2nnc(-c3cccs3)n2-c2ccc(OC)cc2)cc1 | -1 | 1 | -3 | nt | -1 | -1 | nt | nt
Cc1c(NC(=O)c2nn3c(C(F)(F)F)cc(-c4ccccc4)nc3c2Cl)c(=O)n(-c2ccccc2)n1C | 0 | 2 | 6.8* | -1 | -1 | -3 | 0 | -1
CCc1ccc(NS(=O)(=O)c2ccc3[nH]cc(C(=O)N4CCc5ccccc54)c(=O)c3c2)cc1 | 3 | 10 | 7.3* | 2 | 1.2* | 1 | 1 | 5.7*
COc1ccccc1C(=O)NC(=O)Nc1cccc(Cl)c1 | 2 | 14* | 13* | 4 | 1 | 7 | 2 | 18*
CCOC(=O)c1c(NC(=O)COC)sc(C)c1C | 0 | -2 | -2 | 0 | -1 | -4 | nt | nt
COC(=O)c1cc2c(c3c4cc(F)ccc4n(S(=O)(=O)c4ccc(C)cc4)c13)C(=O)N(Cc1ccccc1OC)C2 | 0 | -1 | 0 | nt | 0 | -6 | nt | nt
O=C(c1cccc(Br)c1)N1CCC(Oc2cccnc2)CC1 | 0 | 3 | -3 | nt | -1 | 2 | nt | nt
Cc1ccc(C)c(SCC(=O)NNC(=O)c2ccccc2)c1 | 0 | -1 | -2 | -1 | -1 | -3 | nt | nt
Nc1c2c(nc3sc4c(c13)CCCC4)-c1ccccc1CC2 | 3 | 10 | 7.6* | 3 | 1.1* | 7 | 2 | 11*
CN(C)CCn1c(NC(=O)c2ccc(Cl)cc2)nc2ccccc21 | 3.8* | 5 | 7.1* | 1 | 0 | 8 | 1 | 9.9*
O=C(NCCO)[C@H](Cc1ccccc1)NC1(C(=O)NCCc2c[nH]c3ccccc23)CCCCC1 | nt | 3 | 0 | nt | -1 | nt | nt | nt
CSc1ccccc1NC(=O)c1cc(CC(C)C)on1 | 2 | 11* | 7.5* | 0 | 0 | 2 | 0 | 4
COc1ccccc1Cc1nc(-c2ccc(Br)o2)no1 | 3 | 4 | 8.1* | -2 | 1 | 0 | 0 | 8.0*
O=C(Nc1ccc(Cl)cc1)Nc1ccccc1Sc1ncc([N+](=O)[O-])s1 | 0 | 4 | 7.6* | -1 | 1.1* | 4 | 0 | 1
CC(C)OC(=O)CSc1nnc2c3ccccc3n(C)c2n1 | 0 | 0 | 3 | 0 | -1 | 1 | nt | nt
COC(=O)[C@H]1C[C@@]2(C)c3ccccc3N(S(=O)(=O)c3ccccc3)[C@H]2N1C(=O)CNC1CCCCC1 | 0 | -2 | -1 | nt | -2 | -2 | nt | nt
COc1ccc(OC)c(S(=O)(=O)N(CCc2ccc(OC)c(OC)c2)Cc2cccs2)c1 | -2 | -2 | -2 | nt | -2 | -4 | nt | nt
CCOc1ccc(NC(=O)C(C)Oc2ccccc2C(=O)Nc2ccc(C)c(Cl)c2)cc1 (stereo unspecified) | 0 | 8 | 7.0* | 0 | 1 | -1 | 0 | 7.4*
COc1ccc(OCc2cc(C(=O)NC3CCOC(C)(C)C3)no2)c2ccccc12 (stereo unspecified) | 4.1* | 6 | 7.9* | 3 | 2.1* | 0 | 0 | 8.0*
CCCN1CCN(C(=S)Nc2ccc([N+](=O)[O-])cc2)CC1 | 1 | 3 | 9.1* | -1 | 0 | 1 | 0 | 3
CC(=O)Nc1sc2c(c1-c1nc3ccccc3s1)CCN(C)C2 | nt | 5 | 14* | nt | 0 | nt | 1 | 9.4*
Cc1ccc(Nc2nc(=O)c3cccnc3s2)cc1 | 2 | 9 | 11* | 1 | 1.3* | 2 | 1 | 9.3*
Cc1ccc(S(=O)(=O)N2CCN(C(=O)COC(=O)COc3ccc(Cl)c(C)c3)CC2)c(C)c1 | -1 | -3 | 0 | 0 | -1 | 4 | nt | nt
O=C(/C=C/c1ccc2c(c1)OCO2)c1ccccn1 | 0 | 0 | 0 | 0 | 0 | 2 | nt | nt
SMILES | DAX1 inh-1 | hgDAF-12 ag | hcDAF12 agonist | DAX1 inh-2 | ssDAF-12 act | SMARCA2 act | LXR ag | hcDAF12 ag
O=C(Nc1ccc2c(c1)CCC2)c1cccc(OC(F)F)c1 | 3 | 11* | 7.4* | nt | 1.3* | 6 | 1 | 4
Clc1cccc(N/N=C/c2ccc(N3CCOCC3)cc2)c1 | 1 | 2 | 2 | 1 | -1 | 3 | nt | nt
CC1CCCC(C)N1CC(O)COCc1ccccc1 (stereo unspecified) | 0 | -1 | -1 | -1 | -1 | -4 | nt | nt
O=C1CC(c2ccco2)Sc2nc3ccccc3n21 (stereo unspecified) | 2 | 8 | 9.8* | 1 | 2.8* | 1 | 0 | 10*
O=C(NCCN1CCC(Cc2ccccc2)CC1)C1CCCN(S(=O)(=O)c2ccc([N+](=O)[O-])cc2)C1 (stereo unspecified) | -3 | -4 | -3 | nt | -2 | -6 | nt | nt
CCOC(=O)c1sc(Nc2nc3ccc(OC)cc3s2)cc1C | -1 | 4 | -1 | -1 | -1 | -2 | nt | nt
CCCCC1CCC(c2ccc(C(N)=O)cc2)CC1 (stereo unspecified) | 0 | -1 | 0 | 1 | -1 | -1 | nt | nt
Cc1cc2c(nc1C)CCCN2S(=O)(=O)c1cccs1 | 0 | -1 | 0 | nt | -1 | 3 | nt | nt
CC(C)NC(=O)N[C@H]1C[C@@H]2O[C@@H](CO)CC[C@@H]2O[C@@H]1CCc1ccc(-c2ccc(F)cc2)cc1 | 1 | -1 | -2 | nt | -1 | 0 | nt | nt
COc1ccc2c(=O)c(-c3nc(C)cs3)coc2c1 | 4.1* | 14* | 7.0* | 0 | 1.1* | 5 | 2 | 14*
C[C@H](c1ccccc1)N1C[C@@H](COCc2ccccc2)Oc2cccc(Oc3ccc(F)cc3)c2S1(=O)=O | -2 | -3 | -1 | nt | -1 | -2 | nt | nt
CN(Cc1ccc(F)cc1)C(=O)CN1C(=O)C2(OCCCO2)c2ccccc21 | -1 | 0 | 0 | nt | -1 | -3 | nt | nt
COc1ccc(/C(C)=N/Nc2nc3ccccc3nc2C)cc1OC | 2 | 9 | 8.4* | 5.1* | 0 | 3 | 0 | 0
CC(=O)n1nc(-c2ccccc2)cc1-c1ccccc1 | 1 | 12* | 14* | 4.6* | 1.6* | 1 | 1 | 16*
COC(=O)[C@]12C[C@H](CC(=O)NCc3ccc(C)o3)C(=O)N(CCc3ccc(OC)c(OC)c3)C1=C[C@H](COCc1ccccc1)O[C@@H]2C | -1 | -2 | -1 | nt | -1 | 0 | nt | nt
O=C(c1ccc(CNc2c(NC3CCCCC3)c(=O)c2=O)cc1)N1CCc2ccccc21 | 0 | 8 | 7.4* | 1 | 1.1* | -2 | 0 | 1
COc1cc(OC)c(C(=O)NCC(c2cccs2)N(C)C)cc1OC (stereo unspecified) | nt | nt | nt | 0 | nt | nt | nt | nt
